Data taken from PubChem BioAssay AID488890 (Southern Research Specialized Biocontainment Screening …, 2010).
Hit rate of the full screen: of about 320,000 compounds, about 1,300 (0.41%) were called active. About 3% were inconclusive and are not listed. How the calls were made is not given here. Not all results are given here. Results with a measured potency or affinity are listed apart.

Experiment: growth inhibition of non-replicating M. tuberculosis (AID 488890);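 further: plate controls were DMSO cells for no effect and high antibiotic wells for full effect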
Settings: Mycobacterium tuberculosis non-replicating, at 25 µM, stronger effect = higher value

Row | SMILES | inhibition [%]
1 | O=C(O)c1ccc(-[n+]2c(-c3ccccc3)cc(-c3ccccc3)cc2-c2ccccc2)cc1 | -4.01
2 | CS(=O)(=O)N(CC(=O)N1CCOCC1)c1cc(C(F)(F)F)ccc1Cl | -10.6
3 | COc1ccc(C(=O)OCC(=O)c2ccc(Br)s2)c(OC)c1 | 66.5
4 | COc1ccc(C(=O)OCC(=O)c2ccc(Cl)s2)c(OC)c1OC | 52.4
5 | O=C(NCCSc1ccccc1)c1ccc(CN2CCOCC2)cc1 | 11.6
6 | Cn1c(N2CCN(C(c3ccccc3)c3ccccc3)CC2)nc2c1c(=O)[nH]c(=O)n2C | -1.75
7 | Nc1ccc2c(c1)C(=O)c1ccccc1C2=O | -1.17
8 | Nc1ccc2c(c1)C(=O)c1ccccc1-2 | 79.4
9 | Cc1cc(NC(=O)CSc2nnc(C3COc4ccccc4O3)o2)no1 (stereo unspecified) | 1.04
10 | O=C(CSc1nnc(C2COc3ccccc3O2)o1)Nc1ccc(F)cc1Cl (stereo unspecified) | 27.9
11 | CCC/C(=N/NC(=O)c1cccc(Cl)c1)c1ccccc1 | 76.9
12 | C/C(=N\NC(=O)c1ccccc1O)C1CC1 | -6.46
13 | CC(/C=C/c1ccccc1)=N\NC(=O)CCc1ccccc1 | -7.22
14 | C/C(=N\NC(N)=O)c1cccc(Cl)c1 | -5.88
15 | C/C(CCc1ccccc1)=N\NC(=O)CCc1ccccc1 | 2.92
16 | CCOc1ccc(OCc2ccc(C(=O)N/N=C(\C)c3ccccn3)cc2)cc1 | 94.8

Row | SMILES | inhibition [%]
17 | CSC(=NNC(=O)c1ccccc1O)SC | 14.8
18 | CCOc1ccc(/C(C)=N\NC(=O)Cc2ccccc2)cc1 | 3
19 | O=C(NCc1nnc(SCC(=O)N2CCC(Cc3ccccc3)CC2)o1)c1ccccc1F | 47.1
20 | CCCCn1c(N)c(N(C)C(=O)c2cc3c(s2)CCCCC3)c(=O)[nH]c1=O | 19.5
21 | Cc1ccc(N(CC(=O)NCc2ccco2)C(=O)CCC(=O)Nc2nccs2)cc1C | -4.11
22 | CCc1ccc(NC(=O)CSc2nc(O)cc(=O)n2C2CCCC2)cc1 | 37.7
23 | COc1ccc(Cl)cc1NC(=O)CN(C)C(=O)c1cc(=O)c2ccccc2o1 | -2.49
24 | CCOC(=O)c1sc(NC(=O)CSc2ccccn2)c(C#N)c1C | 5.94
25 | CC(=O)N(Cc1ccccc1)Cc1cn(CCC#N)nc1-c1cccc([N+](=O)[O-])c1 | -6.03
26 | C/C(CC(=O)N1CCCC1)=N\NC(=O)c1cc2ccccc2cc1O | 7.43
27 | CC(/C=C/c1ccco1)=N/NC(=O)c1ccccc1Cl | 48.9
28 | C/C(=N\NC(=O)c1c[nH]c2ccccc12)c1ccc(C)o1 | 33.3
29 | C/C(=N\NC(=O)c1cc2ccccc2cc1O)c1ccc2c(c1)OCO2 | 14.4
30 | CC(/C=C/c1ccco1)=N\NC(=O)c1cccnc1 | 12.9
31 | CC(=O)N1CCC(=NNC(=O)c2cc3ccccc3cc2O)CC1 | 4.69
